# Bioassay records (PubChem)
# Lassa entry inh = blocks Lassa virus binding to or entry into cells. Potency, µM (highest dose often 37.9 µM), for inactives: at the highest dose activity change, negative = inhibition, usual class: inhibitors. Lassa virus pseudotype entry inhibition, cell reporter. 300,000 compounds, 1.2% hits; calls by dose curve; tested in HEK293 cells; further: potency means the concentration at half of the fitted maximal effect; on the % scale 0 is the no-effect control and ±100 the full control effect; nearly all actives have a fitted effect of over 50% in size
# HCV inhibitor = blocks hepatitis C virus; 340,000 compounds, 3.4% hits; Huh7.5.1 HCVcc-Cre infection, luciferase reporter, 44 h; Potency, µM (doses to about 41.8 µM), inactives show at the highest dose activity change, negative = inhibition, most hits filed as inhibitors; active means well fitted inhibition curve with a large enough effect; inconclusive means small, poorly fitted or top-dose-only effect, or another doubt; inactive means no such curve, though single readings can be large or run the other way; further: potency means the concentration at half of the fitted maximal effect; on the % scale 0 is the no-effect control and ±100 the full control effect
#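 Compounds are dispensed onto cells plated 4 h earlier at 1,000 per well, with HCVcc-Cre virus (about 0.5 moi) added next. Following 44 h of culture, luminescent signal is measured for 15 sec after 15 min with substrate at room temperature.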
# Marburg entry inh = Marburg virus entry inhibition. Marburg virus pseudotyped entry inhibition, cell reporter. Potency, µM (titrated, usually from 37.8 µM), without a hit: top-dose activity change, negative = inhibition, most hits filed as inhibitors. 300,000 compounds, 1.8% hits; calls by dose curve; tested in HEK293 cells; further: potency means the concentration at half of the fitted maximal effect; on the % scale 0 is the no-effect control and ±100 the full control effect
# HCMV inh = blocks human cytomegalovirus replication; HFF cells, HCMV-luciferase reporter, 72 h; active compounds read low; activity change, negative = inhibition, % at 57.5 µM; 410,000 compounds, 4.5% hits; in the data active means activity change below about -60%; inconclusive means no clear call, values can overlap the other calls; inactive means above about -39%; further: on the % scale 0 is the no-effect control and ±100 the full control effect
#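 Inhibition of viral replication was scored as loss of reporter luminescence in HFFs infected with HCMV-luciferase (MOI 1 PFU/cell) for 72 h; compounds tested at 2 doses, normalized to buffer and Salinomycin controls.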
# SARS PLP yeast = inhibitors of SARS-CoV papain-like protease in yeast | S. cerevisiae expressing SARS-CoV PLpro, growth rescue | Potency, µM (doses to about 32.9 µM), for inactives: top-dose activity, positive = growth rescue, most hits filed as activators | 330,000 compounds, 0.19% hits; calls by dose curve; further: potency means the concentration at half of the fitted maximal effect; 0% is about no effect; nearly all actives have a fitted effect of over 55% in size
# FMDV inh = antivirals against foot and mouth disease virus. FMDV antiviral cell-based qHTS. Potency, µM (top dose mostly 57.9 µM), without a hit: at the top dose activity change, negative = inhibition, actives largely listed as inhibitors. 410,000 compounds, 1.2% hits; calls by dose curve; tested in HEK293T cells; further: read-out not given here; potency means the concentration at half of the fitted maximal effect; on the % scale 0 is the no-effect control and ±100 the full control effect; nearly all actives have a fitted effect of over 45% in size
# Active calls of the source: *; ? = inconclusive; / = no result shown; [ ] = remark or other dose. Shown are actives, neighbours in structure and some others; about 8% of the full set was active somewhere.
SMILES,Lassa entry inh,HCV inhibitor,Marburg entry inh,HCMV inh,SARS PLP yeast,FMDV inh
Nc1ccccc1S(=O)(=O)NCCCCc1ccccc1,/,-5%,/,-100*,-1%,25%
Cc1cc(C(=O)Nc2cccc(-c3nc(CNC(=O)c4ccccc4C(F)(F)F)c(C)o3)c2)c(C)o1,/,/,/,/,/,28%
COc1ccc(Nc2nc(N)nc(CN3CCC(C)CC3)n2)cc1,9%,0%,6%,-91*,-2%,7%
CC1(C(=O)NS(=O)(=O)c2ccc(Cl)cc2)CCN1C(=O)c1ccccc1 (stereo unspecified),/,/,/,-22,/,-2%
COc1cc2ccccc2cc1C(=O)Nc1ccc(CN2CCOCC2)cc1,/,6.3µM*,18%[46.1 µM],-3,-3%,39%
CC(=O)C1=NN(c2ccccc2)C(c2cccs2)N1c1ccc(N(C)C)cc1 (stereo unspecified),21µM*,?,?,-80*,-10%,16µM*
O=C1CCCC2=C1C(c1ccccc1)C1=C(CCCC1=O)O2,/,/,-1%,/,4%,/
CCCC(=O)NCCc1c(I)[nH]c2ccc(OC)cc12,/,/,/,/,/,1%
CN(C)c1ccc(-c2nc3cnccn3c2Nc2cccc(C(F)(F)F)c2)cc1,-11%[46.1 µM],/,-3%[46.1 µM],18,/,-19%
CNCCc1ccccn1,4%,-20%[8.37 µM],5%,36,4%,0%
CCOc1ccc2[nH]c3c(NCCc4ccc(OC)c(OC)c4)ncnc3c2c1,?,13µM*,?,-66*,1%,-20%
COc1ccc(NC(=O)COc2cc(C)cc(C)c2)cc1S(=O)(=O)N1CCCCC1,?,4µM*,?,-34,-1%,-29%
Cc1nn(C(C)(C)C)c(OC(=O)c2ccc3c(c2)OCO3)c1S(=O)(=O)c1ccccc1,8.9µM*,-1%,?,-23,-28%,?
CCN1CCN(c2cc(C(C)(C)C)nc3c(-c4ccccc4)c(C)nn23)CC1,?,4µM*,?,-75*,-4%,-8%
CCOC(=O)C(=CNc1ccc(C#N)cc1)C(=O)OCC,/,-11%,/,-40,0%,-16%
CCOc1ccc(-n2c(SCC(=O)N3CCc4ccccc43)nc3c([nH]c4ccccc43)c2=O)cc1,-16%[46.1 µM],/,/,4,/,-4%
O=C(NCCc1ccc(Cl)cc1)c1ccc2c(c1)N(Cc1ccccc1)C(=O)CS2,-20%[46.1 µM],/,/,?,/,?
COc1cc(C(=O)N2CCN(c3ncnc4sc(C)c(C)c34)CC2)cc(OC)c1OC,?,5.6µM*,?,-79*,-6%,11µM*
COCCCn1c(=O)c2sccc2n2c(CCCC(=O)NCc3ccc(F)cc3)nnc12,-9%[46.1 µM],13%,?,-12,21%,-9%
CN(/N=C/c1cc(Br)cc(Br)c1O)c1cccc(C(F)(F)F)n1,?,-15%,-18%,-65*,-7%,?
CCOC(=O)c1ccc(NC(=O)c2ccc3c(c2)NC(=O)c2ccccc2S3)cc1,/,/,-14%[46.1 µM],15,/,?
O=[N+]([O-])c1ccc(NC(=S)NCc2ccncc2)cc1,1%[46.1 µM],?,?,-19,-2%,-6%
Cc1nc2ccccc2nc(C)c1=NO,25%,13%,-12%,60,-13%,51%
C#CCCCO/N=C1\C[C@@H](O)[C@@H](O)[C@@H]2[C@@H]3C(=O)N(C[C@@H]4CCCO4)C(=O)[C@@H]3CC[C@@H]12,/,/,3%[14.2 µM],/,/,/
O=S(=O)(c1cc(C(F)(F)F)ccc1Cl)N1CCN(c2ncnc3ccccc23)CC1,?,14µM*,-28%,-82*,2%,?
SMILES,Lassa entry inh,HCV inhibitor,Marburg entry inh,HCMV inh,SARS PLP yeast,FMDV inh
O=C1C(Cl)=CC(=Nc2ccc(O)cc2)C=C1Cl,/,-4%,/,-79*,-9%,21%
Cc1cc(NC(=O)CSc2nc3ccccc3c(=O)n2C2CCCC2)no1,?,-5%,?,-62*,6%,-19%
COC(=O)[C@]1(Cc2ccccc2)N[C@H](CN(C)C(=O)Nc2ccc(C(F)(F)F)cc2)[C@@H]2C(=O)N(Cc3ccccc3)C(=O)[C@@H]21,/,13µM*,/,-11,-2%,0%
CCOc1cc(C=O)ccc1OCC(=O)NC(C)(C)C,-4%,-7%,9%,5,0%,-10%
CC(=O)c1cn(CC(=O)Nc2c(C)cccc2C)c2ccccc12,-15%,5.6µM*,?,-75*,-7%,?
Cc1csc(N(C(=O)c2cccc(S(=O)(=O)N3CCCC3)c2)c2ccccc2)n1,-5%,-44%,-17%,-16,8%,?
CCCC(=O)Nc1ccccc1C(=O)OCc1cc(=O)n2nc(C(C)C)sc2n1,1%[46.1 µM],/,/,90,/,5%
Cc1c(C(=O)N2CCC(C)CC2)sc2ncnc(N(C)c3ccccc3)c12,-15%,?,?,-66*,-52%,?
COc1ccc2c(c1)[nH]c1c(C)nccc12,/,?,/,-95*,/,?
CCOC(=O)c1c(C)n(C)c2ccc(OCCN(C)C)cc12,16%,10%,-17%,29,3%,-14%
CCN(CC)C1=N/C(=C\c2ccc(OC)cc2)C(=O)N1c1ccccc1,0.89µM*,?,?,-74*,-9%,?
CCN(Cc1ccc(C#CCCO)cc1)CC1CCCN(CCc2cccc(F)c2)C1 (stereo unspecified),/,?,/,-24,5%,-10%
CN(CCc1ccccc1)Cc1c[nH]c2ccccc12,/,0%,/,-99*,-5%,-25%
CCCN(CCC)CCNC(=O)c1cc2c(-c3ccc(Cl)cc3)nn(C)c2s1,1%[46.1 µM],8.9µM*,4µM*,?,-4%,?
CCN(CC)S(=O)(=O)c1ccc(Cl)c(NC(=S)NC(=O)C2CCCC2)c1,/,4µM*,/,?,5%,20µM*
Cc1ccc(Nc2sc(C(=O)c3ccccc3)c(N)c2S(=O)(=O)c2ccccc2)c(C)c1,?,/,?,-1,/,-23%
CCOC(=O)c1ccc(NC2c3ccccc3C(=O)N2c2ccccn2)cc1 (stereo unspecified),/,8%,/,13,0%,-1%
CCN(CC)C(=O)CSc1nc2ccccc2c(=O)n1CC1CCCCC1,?,?,?,?,3%,-15%
CCOC(=O)c1sc(NC(=O)c2cc(-c3ccccc3C)nc3ccccc23)c(C#N)c1C,11µM*,7.1µM*,?,-105*,10%,?
CCSC(=O)N=Nc1ccc(O)cc1,-20%,-10%,-9%,-15,/,-11%
CCOc1ncccc1C(=O)OCC(=O)Nc1ccc(C)c(S(=O)(=O)N2CCOCC2)c1,17%[46.1 µM],2.8µM*,-5%[46.1 µM],-4,-6%,19%
COC(=O)c1scc(-c2ccc(C)cc2)c1S(=O)(=O)N1CCN(c2ccc(F)cc2)CC1,?,/,/,-27,/,17%
CCN(CC)CCN1C(=O)c2ccccc2NC1c1ccc(F)cc1 (stereo unspecified),10%,-18%,9%,20,6%,12%
